Results reported in PubChem BioAssay (Tox21).
Results filed as inconclusive are left out. A call without a number means that no potency is given here. The source made the active and inactive calls. The call rests on the fitted dose curve; in most records, active means well fitted cell-killing curve with a large enough effect in the repeat runs; inconclusive means weak or mixed curves, or effect the other way; inactive means no such curve, though single readings can be large or run the other way.

experiment: qHTS assay to identify small molecule antagonists of the glucocorticoid receptor (GR) signaling pathway - cell viability counter screen (AID 720693); conditions: GR-bla HeLa viability, CellTiter-Glo luminescence, 18 h, with 5 nM dexamethasone present; series mostly up to 58.5 µM; further: nearly all actives have a fitted effect of over 55% in size
Description: National Center for Advancing Translational Sciences [NCATS]
NIH Chemical Genomics Center [NCGC]
U.S. Environmental Protection Agency [EPA]
National Institutes of Environmental Health Sciences [NIEHS]
National Toxicology Program [NTP]
U.S. Food and Drug Administration [FDA]
The Glucocorticoid receptor (GR) is one of the members of the nuclear receptor family of ligand-dependent transcription factors. GR plays a critical role in carbohydrate, protein and lipid metabolisms and programmed cell death. CellSensor GR-bla HeLa cell line (Invitrogen) contains a beta-lactamase reporter gene under the control of the glucocorticoid response element stably integrated into HeLa cells, a cervical cancer cell line that expresses glucocorticoid receptor. The activation of the reporter gene under culture conditions can be detected by fluorescence intensity. This cell line has been used to screen the Tox21 10K compound library and to identify the compounds that inhibit the GR signaling. The cytotoxicity of the Tox21 compound library against the GR-bla HeLa cell line was tested in parallel by measuring the cell viability using CellTiter-Glo assay in the same wells.
Tox21 Assay Protocol Summary:
The GR-bla HeLa cells were dispensed at 1500 cells/5 ul/well in 1536-well black wall/clear bottom plates using a Multidrop Combi (ThermoFisher Scientific, Waltham, MA) dispenser. After the assay plates were incubated at a 37 C/5% CO2 incubator for 4 hours, 23 nL of compounds dissolved in DMSO, positive controls or DMSO only was transferred to the assay plate by a pintool station (Kalypsys, San Diego, CA), followed by addition of 1 uL of dexamethasone (5 nM, final concentration in the well). The plates were incubated at 37 C for 18 hours. After 1 uL of LiveBLAzerTM B/G FRET substrate was added using a Flying Reagent Dispenser (Aurora Discovery, San Diego, CA), the plates were incubated at room temperature (RT) for 2 hours, and fluorescence intensity was measured by an Envision plate reader (PerkinElmer, Shelton, CT). After measurement of bla assay, 3 ul CellTiter-Glo (Promega, Madison, WI) was added to measure the cytotoxicity and the plates were then incubated at RT for 30 min. The luminescence was measured using a ViewLux (Perkin Elmer) plate reader.

Row | SMILES | Potency
1 | O=C(O)C(c1ccc(Cl)cc1)c1ccc(Cl)cc1 | inactive
2 | C1CCC2OC2C1 (stereo not given) | inactive
3 | CCN(CC)C(C)CN1c2ccccc2Sc2ccccc21 (stereo not given) | inactive
4 | CC(C)c1ccccc1C(C)C | inactive
5 | C[C@H](CCC(=O)O)[C@H]1CC[C@H]2[C@@H]3[C@H](O)C[C@@H]4C[C@H](O)CC[C@]4(C)[C@H]3CC[C@]12C | inactive
6 | CN(C)C/C=C(/c1ccc(Br)cc1)c1cccnc1 | inactive
7 | O=C(O)C1CCC(C(=O)O)CC1 (stereo not given) | inactive
8 | CN1CCN(C2=Nc3cc(Cl)ccc3Nc3ccccc32)CC1 | inactive
9 | CC(C)NCC(O)c1cc(O)cc(O)c1 (stereo not given) | inactive
10 | CCCc1ccccc1 | inactive
11 | CC(=O)OC/C=C/c1ccccc1 | inactive
12 | CN(C)CC[C@@H](c1ccc(Br)cc1)c1ccccn1 | inactive
13 | CCOC(=S)SSC(=S)OCC | inactive
14 | C1=Cc2ccccc2C1 | inactive
15 | CC(=O)O[C@H]1C[C@@H]2CC[C@@H]3[C@H](CC[C@@]4(C)[C@H]3C[C@H]([N+]3(C)CCCCC3)[C@@H]4OC(C)=O)[C@@]2(C)C[C@@H]1N1CCCCC1 | inactive
16 | Cc1ccc(C(=O)C(C)CN2CCCCC2)cc1 (stereo not given) | inactive
17 | O=C=NC1CCC(CC2CCC(N=C=O)CC2)CC1 (stereo not given) | inactive
18 | Nc1nc(CC(=O)O)cs1 | inactive
19 | CCCCCCCCCCCCCCCC(=O)OC/C=C(C)/C=C/C=C(C)/C=C/C1=C(C)CCCC1(C)C | inactive
20 | CC(Cc1cccc(C(F)(F)F)c1)NCCOC(=O)c1ccccc1 (stereo not given) | inactive

Row | SMILES | Potency
21 | CCCC(=O)OCC | inactive
22 | Oc1ccc2c(c1)OCO2 | inactive
23 | Cl/C(=C\n1cncn1)c1ccc(Cl)cc1Cl | inactive
24 | CC(=O)N(O)CCCCCNC(=O)CCC(=O)N(O)CCCCCNC(=O)CCC(=O)N(O)CCCCCN | inactive
25 | CC(=O)O[C@@H]1C(=O)O[C@@H]2[C@H]1OC(=O)[C@@H]2OC(C)=O | inactive
26 | CCC(=O)OC(C)(C)C1CC=C(C)CC1 (stereo not given) | inactive
27 | O=C(O)[C@@H]1[C@H]2C[C@H]3c4[nH]c5ccccc5c4CCN3C[C@@H]2CC[C@@H]1O | inactive
28 | C=C(C)C(=O)OC(C)C | inactive
29 | CCCCC(CC)(CO)CO | inactive
30 | N#Cc1cc2ccccc2c2ccccc12 | inactive
31 | O=C(Nc1ccccc1)OCC(CN1CCCCC1)OC(=O)Nc1ccccc1 (stereo not given) | inactive
32 | NCc1ccccc1 | inactive
33 | O=CNc1ccccc1 | inactive
34 | CC(=O)SCc1ccco1 | inactive
35 | Cn1c(N)nc2nc[nH]c2c1=O | inactive
36 | O=C(C(=O)c1ccc(Br)cc1)c1ccc(Br)cc1 | inactive
37 | CCCCCCCC/C=C\CCCCCCCC(N)=O | inactive
38 | CC(C)c1cccc(C(C)C)c1NC(=O)NS(=O)(=O)c1cc(C(C)(C)O)co1 | inactive
39 | CC(C)CC=O | inactive
40 | CC(O)C1CCCCC1 (stereo not given) | inactive
